ST2 IL33 inh: IL1RL1 inhibition; AlphaLISA ST2-Fc/biotin-IL-33 interaction, 1 h; AID 1259354; hit rate 2.3% among 78,000; Q01638; inhibition, % for hits at 17 µM; in the data active = inhibition above about 30%
Target sequence (Q01638 whole entry, looked up): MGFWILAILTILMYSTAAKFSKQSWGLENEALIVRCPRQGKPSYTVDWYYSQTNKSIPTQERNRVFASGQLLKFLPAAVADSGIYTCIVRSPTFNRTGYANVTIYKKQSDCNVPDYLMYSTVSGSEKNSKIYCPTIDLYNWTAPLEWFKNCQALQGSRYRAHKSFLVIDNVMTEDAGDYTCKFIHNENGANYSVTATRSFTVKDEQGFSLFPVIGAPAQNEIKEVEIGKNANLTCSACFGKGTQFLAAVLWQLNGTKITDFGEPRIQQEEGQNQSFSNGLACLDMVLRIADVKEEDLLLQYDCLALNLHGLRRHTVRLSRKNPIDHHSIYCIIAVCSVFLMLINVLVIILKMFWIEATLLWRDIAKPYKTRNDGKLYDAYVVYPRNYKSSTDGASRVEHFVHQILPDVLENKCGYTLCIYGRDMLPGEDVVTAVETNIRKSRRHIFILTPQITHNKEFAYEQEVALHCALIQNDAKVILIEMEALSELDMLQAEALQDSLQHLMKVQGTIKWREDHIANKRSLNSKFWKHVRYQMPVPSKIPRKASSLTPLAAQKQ
Active calls of the source: *; i = inactive; ! = not active in a repeat. This excerpt belongs to a sample that is enriched for hits.

SMILES	ST2 IL33 inh
O=C(CN1CCCC1)N1CCCc2c1c(=O)oc1ccc(O)cc21	i
Cc1c(C(=O)Cc2ccccc2)n(C)c2ccccc12	37.0%*
CCn1c(Br)nc2c1c(=O)n(C)c(=O)n2C	i
O=C1NC(=O)/C(=C\c2ccc(Cl)cc2Cl)S1	31.0%*
OC[C@H]1O[C@@H](OCCc2ccccc2)[C@H](O)[C@@H](O)[C@@H]1O	i
CC(C)CC(NC(=O)c1cnn(C)c1)c1nnc2n1CCNCC2 (stereo not drawn)	i
O=C(Nc1cccc(Cl)c1)C(O)c1ccccc1 (stereo not drawn)	i
Cc1ccc(-c2noc([C@@H]3C[C@H](NC(=O)Nc4cccc(F)c4)CN3C)n2)cc1	i
CNC(=O)c1ccc(CN2CCCC(Nc3ccc(F)cc3)C2)o1 (stereo not drawn)	36.0%*
N#C/C(=C/c1ccccc1Cl)c1nc(-c2ccccc2)cs1	65.0%*
COc1cccc(NC(=O)NC[C@@H]2C=C(C)[C@H](CC(=O)Nc3ccccn3)C[C@H]2C(C)C)c1	i
COc1ccc(C(=O)Nc2cc(N3CCCS3(=O)=O)ccc2OC)cc1	i
CCNC(=O)c1ccccc1-c1cc(OC)ccc1F	i
O=C1C[C@H]2CC[C@@H](CN1)N2C(=O)Cc1ccsc1	i
Cc1c(N=Cc2ccc([N+](=O)[O-])o2)c(=O)n(-c2ccccc2)n1C	i
O=[N+]([O-])c1cc(CN2CCc3ccccc3C2)ccc1O	i
CN(CCNC(=O)CSc1cc(=O)n(C)c2ccccc12)Cc1ccccc1	i
COc1ccc(N=C2SCC(=O)N2c2ccc(OC)cc2)cc1	i
CC(=NC(C)C)C1=C(O)CC(C)(C)CC1=O	i
COc1ccc(NC(=O)CN2C(=O)c3ccc([N+](=O)[O-])cc3C2=O)c(OC)c1	i
CCCC1COCCN1C(=O)c1cc(=O)c2ccccc2o1 (stereo not drawn)	40.0%*
Cn1nnnc1SCCNC(=O)c1ccc2nc(C3CCCCC3)oc2c1	i
Cc1cnccc1NCCNC(=O)c1cn(CC2CCCNC2)nn1 (stereo not drawn)	i
O=C(NC1CCCCC1)c1noc2c1CCc1ccccc1-2	i
COc1ccc(NC(=O)c2cnc3scc(C)n3c2=O)cc1	i
SMILES	ST2 IL33 inh
COc1ccc(OC)c(S(=O)(=O)Nc2ccccc2)c1	i
Cc1cc(/C=C2/C(=O)NC(=O)N(c3ccccc3)C2=O)c(C)n1-c1ccc([N+](=O)[O-])cc1	i
O=C(Nc1cc2cccc([N+](=O)[O-])c2oc1=O)c1cccc(I)c1	i
Cc1ccc(OCCCSc2nc3ccccc3[nH]2)cc1	i
COc1cc(CN2CCC(C)CC2)c([N+](=O)[O-])cc1OC	i
CN(C)C1CCCN(C(=O)c2csc(-c3cccs3)n2)CC1 (stereo not drawn)	i
COc1ccc(OCC(=O)Nc2ccc(OC)cc2[N+](=O)[O-])cc1	i
OC[C@@H]1O[C@H](CNCc2ccccn2)[C@H](N2CCN(c3ncccn3)CC2)[C@@H]1O	i
COc1cc(/C=c2\sc3n(c2=O)CN(c2ccc(C)cc2)CN=3)c([N+](=O)[O-])cc1OC	38.0%*
CCOC(=O)c1c(NC(=O)C(C)Oc2ccc(C)c(C)c2)sc(C)c1C (stereo not drawn)	i
CCc1cn[nH]c1C1CCN(C(=O)c2cc(=O)[nH]c3ccc(F)cc23)CC1	i
Cc1ccc(N2NC(=O)/C(=C/c3ccc(Cl)c([N+](=O)[O-])c3)C2=O)cc1C	i
C[C@@H](NC(=O)/C(C#N)=C/c1ccc(O)c(O)c1)c1ccccc1	58.0%*
NC1=NCCN1c1ccccc1	i
CCCCc1cc(C[C@H]2CNCC[C@H]2CC(=O)N2CCN(C(C)=O)CC2)no1	43.0%*
O=C(Cn1c(-c2ccccc2F)nc2ccccc2c1=O)Nc1ccc(F)c(Cl)c1	i
Cc1csc2ncc(C(=O)Nc3ccon3)c(=O)n12	97.0%*!
O=C1c2ccccc2C(=O)C1(c1ccccc1)N1CCOCC1	i
Cc1ccc(CNc2ccc(C(=O)NCCC3CCCCN3C)cn2)o1 (stereo not drawn)	i
Cc1cc(C)c(S(=O)(=O)n2cnc3ccccc32)c(C)c1	i
COc1ccc(N=Cc2c(Nc3ccccc3)nc3c(C)cccn3c2=O)cc1	i
O=C1CSc2ccc(C(=O)NCc3c(F)cc(F)cc3F)cc2N1	i
COc1ccc(CN2C[C@H](O)C[C@H]2c2nc(-c3ccncc3)no2)cc1	i
Cc1nn(-c2ccccc2)c(Cl)c1C(=O)Nc1cccc(Cl)c1	i
Cc1ccc(NC(=O)c2cc3ccccc3o2)c([N+](=O)[O-])c1	i
SMILES	ST2 IL33 inh
COc1ccc(NC2CCCN(C(=O)C3=CCCCC3)C2)cc1OC (stereo not drawn)	i
O=C(Nc1ccc(N2CCOCC2)cc1)c1cccc([N+](=O)[O-])c1	30.0%*
COc1ccc(C2C(C(=O)Nc3ccc(F)c(Cl)c3)CC(=O)N2c2ccc(OC)cc2)cc1 (stereo not drawn)	i
CCN(Cc1ccc(OC)cc1)C(=O)c1ccc(-n2cnnc2)cc1	i
Cc1ccccc1NC1SC(=O)N(Cc2ccccc2)C1=O (stereo not drawn)	i
CCN(Cc1ccccc1)S(=O)(=O)c1ccc(Cl)cc1	i
O=C(c1cc(O)c(O)c([N+](=O)[O-])c1)c1ccccc1F	i
O=C(c1cc2ncc(Br)cn2n1)N1CCOCC1	38.0%*
O=C(Nc1ccc(F)cc1)N1C[C@@H]2C[C@H](C1)c1ccc(NS(=O)(=O)c3cccs3)c(=O)n1C2	i
O=[N+]([O-])c1ccc(N2CCCC2)cc1NCC1CCCO1 (stereo not drawn)	30.0%*
Cn1nc(C(=O)NCc2ccccc2)c2c1CCN(C(=O)c1cn3ccccc3n1)C2	i
O=C(O)C1CCC(CNCc2cccc3ccccc23)CC1 (stereo not drawn)	i
O=S(=O)(c1ccc(Cl)c(Cl)c1)N1CCCCC1	i
O=C(Cc1c(F)ccc(F)c1F)NCC1CC(Cc2ccc(F)cc2)=NO1 (stereo not drawn)	i
Cc1cccc(NC(c2cccc(C)n2)c2ccc3ccc(C)nc3c2O)n1 (stereo not drawn)	i
CN(Cc1ccccc1)Cc1cn(C[C@H]2O[C@@H](CC(=O)NCc3cccnc3)[C@H](O)[C@@H]2O)nn1	i
O=S(=O)(NCC1CCCO1)c1ccc(C2CCCCC2)cc1 (stereo not drawn)	i
COC(=O)[C@@H]1C[C@@H](N(C)C)CN1C(=O)c1cccnc1N1CCOCC1	i
COc1ccc(-c2cc3ccccn3c2)c(OC)c1	50.0%*
NNc1ccc2c(Cl)cc(Cl)c(O)c2n1	35.0%*
COc1ccc(C2CC(c3ccc(F)cc3)n3nc(N)nc3N2)cc1 (stereo not drawn)	i
O=C(c1ccc(Cl)cc1[N+](=O)[O-])N1CCCCC1	i
Cn1c(=O)c2c(SCC(=O)N3CCCCC3)nc(-c3cccs3)nc2n(C)c1=O	i
COc1ccc(NC(=O)CC2CCCCC2)c(OC)c1	i
Cc1ccc(C23C[C@@H]4C[C@@H](CC(Cl)(C4)C2)C3)cc1N	i

Assay outcomes from PubChem.
